In all, about 68,000 compounds went through this assay and about 2,700 (4%) showed an effect of 50% or more. The full list was thinned out, with strong results kept by preference.

In the assay the test system is Plasmodium berghei. In words: Screen against P. berghei liver stage (PbLuc), transformed with Luciferase, at 2uM. The assay is classed as functional, HepG2. As to conditions: tested at 2 uM.
Regarding `CN(C)c1cc(C(=O)N2CCCC2)ccn1`, the INHIBITION was -18.23%.
`CSc1c(CC(=O)O)n(C)c2ccccc12`: the INHIBITION is -18.52%.
On to `CC1N(C)C(=O)COC12CCN(C(=O)CCc1ccccc1)CC2` (centres undefined), for which the INHIBITION is recorded as 65.38%.
With `COC(=O)c1cccc2nc([C@H]3CCN(Cc4ccccc4)C3)oc12`, the INHIBITION is reported as 1.29%.
To `COc1c(CNC2CCc3cc(F)ccc32)c(C(C)C)nn1C` (centres undefined) belongs -52.77%; to `Cc1noc(C2CCCN(C(=O)c3ccc(Br)o3)C2)n1` (centres undefined), 3.9%.
In the case of `Cc1[nH]c2c(C)ccc(C)c2c1CC(=O)NCC(O)c1cccnc1` (centres undefined), the INHIBITION was 31.65%.
The result for `c1c(CN2CCCC2)nc2n1CCN(CC1CC1)C2` reads -33.57%.
On to `Cc1nn(CCO)c(C)c1CNCc1cccnc1N(C)C`, for which the INHIBITION was determined as 23.42%.
The result for `COc1ncccc1C(=O)N1CCC(Nc2ccc(C)nn2)CC1` reads 62.13%; that for `O=C(c1ccsc1)N1CCC(Nc2cccnn2)CC1`, 2.8%.
To `CCc1nnc2n1CCN(C(=O)c1cc(C)n(-c3ccccc3)c1C)C2` belongs -68.26%.
To `CN(CC(C)(CO)CO)C(=O)Nc1cc(Cl)cc(Cl)c1` belongs -1.72%; to `Cc1ccc(C(CC(=O)O)NC(=O)CCc2cccs2)cc1` (centres undefined), -34.12%.
Take `Clc1ccccc1OC1CN(CC2CCOC2)C1` (centres undefined): the INHIBITION is reported as -14.36%.
To `O=C(CC1CCCO1)NCc1ccc(Br)cc1F` (centres undefined) belongs -7.89%; to `Cc1cc(-c2nn(C)c(Cl)c2CN2CC[C@H](CO)[C@@H](O)C2)no1`, -5.87%; to `Cc1nc(CNC(=O)Nc2cc(F)ccc2N2CCN(C)CC2)no1`, 29.53%.
The result for `COc1cc(C)nc(N2CCN(C(=O)CCc3ccsc3)CC2)n1` reads 1.77%.
As for `CNC(=O)[C@H]1C[C@H]2OCC[C@H]2N(Cc2cccc3ccccc23)C1`, the INHIBITION is reported as 16.6%.
The result for `CCC(CC)(CCO)CNC(=O)c1ccon1` reads 34.69%.
Regarding `O=C(CC1CCN(c2cccnn2)CC1)Nc1nncs1`, the INHIBITION was -24.13%.
To `CC(C)c1nc(CN2CCc3onc(-c4cccc(F)c4)c3C2)no1` belongs -18.57%; to `Cc1nc(CN2C[C@@H]3CCCO[C@@H]3[C@H](N(C)C(C)C)C2)cs1`, -20.01%.
On to `O=C(NCc1cccnc1N1CCCCC1)c1ccc2cc[nH]c2c1`, for which the INHIBITION is 15.75%.
`Cc1cc2c(N3CCC(N(C)CCc4cnn(C)c4)CC3)ncnc2s1`: the INHIBITION was -15.4%.
The result for `Cc1cc(C(=O)N2CC[C@@H]3CN(CCC(C)C)S(=O)(=O)[C@@H]3CC2)no1` reads 36.44%; that for `CCN(CCNC(=O)C1CCN(C(C)=O)CC1)c1ccccc1C`, 31.13%.
Take `Cc1cncc(C(=O)N2CCO[C@H]3[C@H](Oc4ccccn4)CC[C@@H]32)c1`: the INHIBITION was 28.88%.
To `O=C(CN1C=Nc2ccccc2S1(=O)=O)NCC1CC1` belongs 66.2%; to `NC(=O)CC1CC2(CCNCC2)c2cc(F)ccc21` (centres undefined), -8.62%.
Regarding `Cc1noc(C(C)C)c1C(=O)NCCCN1CCCCCC1=O`, the INHIBITION turned out to be 77.68%.
Take `CCCc1nc(CNc2ccc(F)c(F)c2)no1`: the INHIBITION was found to be -48.48%.
The result for `CC(C)NC(=O)[C@H]1C[C@H]2OCC[C@H]2N(Cc2ccc3ccccc3n2)C1` reads 55.8%; that for `COC(=O)C1CN(CC(=O)Nc2cc(F)ccc2F)c2ccccc21` (centres undefined), 16.95%.
Regarding `CN(Cc1nc2ccccc2o1)C1CCCN(c2cccnn2)C1` (centres undefined), the INHIBITION turned out to be -16.72%.
Regarding `CCC(=O)NCC(=O)NC(C)c1ccc(OCCC(C)C)cc1` (centres undefined), the INHIBITION is recorded as -14.65%.
To `COc1cc(C)nc(N2CCN(C(=O)COCC(F)(F)F)CC2)n1` belongs 51.21%; to `CC(C)(C)n1ncc(NCCc2ccccc2C(F)(F)F)c(Cl)c1=O`, -59.58%.
As for `Cc1ccc(N2CC[C@@H]3CN(Cc4cc[nH]n4)C[C@@H]3C2)nn1`, the INHIBITION came out at 27.95%.
As to `CSCCC(C)(O)CNS(=O)(=O)Cc1cccc(C)c1` (centres undefined), the INHIBITION was found to be -40.82%.
On to `Cc1c(-c2cnn(C)c2)nc(N)c(C#N)c1-c1ccc(CO)o1`, for which the INHIBITION was 55.7%.
The result for `CC(C)NC(=O)c1nnn(-c2cccc(C(F)(F)F)c2)c1N` reads 50.54%; that for `CN(CCCNC(=O)c1ccccc1F)CC(F)(F)F`, 66.74%; that for `COc1ncc(C2(O)CCN(Cc3cc(F)ccc3F)CC2)c(OC)n1`, -48.87%.
As for `CC(C)(C)CC(=O)Nc1ncn(CC(=O)NCc2ccccc2)n1`, the INHIBITION is given as -34.98%.
`CCc1nnc2n1CCN(Cc1ncc(-c3ccc(F)cc3)o1)C2`: the INHIBITION is 1.6%.
Turning to `CNC(=O)C1(c2cnccn2)CCCN1C(=O)c1ccn(C)n1` (centres undefined), the INHIBITION came to 43.89%.
The result for `O=C(Nc1ccccc1)N1C2CCC(O)(CC2)C1CN1CCOCC1` (centres undefined) reads 11.94%; that for `Cc1ccc2[nH]c(-c3cn(C4CCNCC4)nn3)nc2c1C`, 68.42%; that for `CN(Cc1nnc(C2CC2)n1C)C1CCN(CCc2ccccc2)C1` (centres undefined), -11.31%.
As for `CC(C)c1cc(C(=O)N[C@@H]2CC[C@@H](Oc3ccccc3)[C@@H]2O)on1`, the INHIBITION is 19.69%.
Consider `Cc1c(C2CCCN(C(=O)c3cccnc3)C2)n2c(nc1=O)CCC2` (centres undefined), for which the INHIBITION was -16%.
To `c1ccc2sc(CN3CCOC(Cn4cccn4)C3)nc2c1` (centres undefined) belongs -88.54%.
For `CN(C)S(=O)(=O)N1CCC(c2nnc(C(F)(F)F)o2)CC1`, the INHIBITION is 14.97%.
The result for `CC(C)NC(=O)C1CCc2nnc(CNC(=O)C3CC3)n21` (centres undefined) reads 52.23%; that for `CC(C)c1noc(CN2CCOCC2C)n1` (centres undefined), 27.86%.
The result for `CSCC(=O)N1CCCN(c2ccccc2C)CC1` reads 2.91%; that for `CC(C)OCCCNC(=O)C1CCC(=O)N(C2CCCC2)C1` (centres undefined), 68.61%; that for `CCCc1n[nH]c(=O)n1Cc1ccc(OC)cc1`, -13.14%.
With `CN1C(=O)CCCC12CCCN(C(=O)c1cc(F)cc(F)c1)C2` (centres undefined), the INHIBITION is reported as 12.83%.
The result for `Cc1nc2c(cc1C(=O)O)CCN(CC1CC1)CC2` reads -14.21%; that for `O=C(NCCOCCO)c1cccnc1Oc1ccc(Cl)cc1`, 21.75%.
To `CC(NC(=O)CSCC(N)=O)c1ccccc1Oc1ccccc1` (centres undefined) belongs 51.7%; to `Cc1nc(C(=O)N2CCCCC2c2ccc(CN(C)C)cc2)c(C)o1` (centres undefined), 46.21%; to `CCC(=O)CNC(=O)CCn1nc2ccccn2c1=O`, -12.95%.
To `Cc1n[nH]c(C2CN(CC(=O)NCCc3ccsc3)CCO2)n1` (centres undefined) belongs 50.74%; to `CCc1ncc(C(=O)N2CCN(C(=O)COc3ccccc3)CC2)cn1`, -28.5%; to `CN(C(=O)Cn1nc(-c2ccc(F)cc2)ccc1=O)C1CCS(=O)(=O)C1` (centres undefined), 11.87%.

For the origin of these results see ChEMBL document CHEMBL4513216, “Probing the Open Global Health Chemical Diversity Library for Multistage-Active Starting Points for Next-Generation Antimalarials” (ACS Infect Dis, 2020).
